Drawing on the supplement of paper PMC3898565, this text covers cell viability for 40 compounds.

SMILES strings stand for the structures. Structures can show the parent of a compound that is named as a salt. ± gives the uncertainty stated by the source.
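Further: viable cell number estimated from Alamar Blue fluorescence read at 560/90, part of a single-dose primary screen of an FDA-approved drug library.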

This experiment deals with U87. Briefly: cell viability relative to vehicle control; higher = less growth inhibition (less active). The conditions noted are these: 10 µM; 72 h.
Broadly, the cell viability is a read-out of living cells in per cent, often relative to untreated cells. With `Cc1cccc(CCN2CCC(C(=O)c3ccc(NS(C)(=O)=O)cc3)CC2)n1`, the cell viability came out at 102.6 ± 0.96%. The result for `CO[C@H]1/C=C/O[C@@]2(C)Oc3c(C)c(O)c4c(c3C2=O)C2=NC3(CCN(CC(C)C)CC3)NC2=C(NC(=O)/C(C)=C\C=C\[C@H](C)[C@H](O)[C@@H](C)[C@@H](O)[C@@H](C)[C@H](OC(C)=O)[C@@H]1C)C4=O` reads 104 ± 2.1%. The same measure for `O=C1Nc2ccc(Cl)cc2[C@@](C#CC2CC2)(C(F)(F)F)O1`: 107 ± 1.1%; for `COCCOC(=O)C1=C(C)NC(C)=C(C(=O)OC(C)C)C1c1cccc([N+](=O)[O-])c1` (stereo not given): 103 ± 1.5%. The result for `Cc1c(O)c(=O)ccn1C` reads 102 ± 5.2%; that for `CCCCCCCCCCC[C@@H](C[C@@H]1OC(=O)[C@H]1CCCCCC)OC(=O)[C@H](CC(C)C)NC=O`, 103 ± 3.9%; that for `CC[C@@]1(O)C(=O)OCc2c1cc1n(c2=O)Cc2cc3c(CN(C)C)c(O)ccc3nc2-1`, 24.1 ± 2%. Regarding `COCC1=C(C(=O)OC(C)OC(=O)OC(C)C)N2C(=O)[C@@H](NC(=O)/C(=N\OC)c3csc(N)n3)[C@H]2SC1` (stereo not given in full), the cell viability came out at 106 ± 1.6%. The result for `O=C(c1ccccc1)c1ccc2n1CCC2C(=O)O` (stereo not given) [Ketorolac Tromethamine] reads 101.2 ± 0.98%; that for `Cc1ncc([N+](=O)[O-])n1CCO`, 104 ± 1.2%. The same measure for `O=C1c2c(O)cc(O)cc2O[C@H](c2ccc(O)c(O)c2)[C@H]1O`: 90.7 ± 4.5%; for `O=C(NCCO[N+](=O)[O-])c1cccnc1` [Nicorandil]: 101 ± 2.2%; for `COc1nc(C)nc(Cl)c1NC1=NCCN1`: 102 ± 1.7%. The same measure for `Cc1c(C(=O)NN2CCCCC2)nn(-c2ccc(Cl)cc2Cl)c1-c1ccc(I)cc1`: 106 ± 1.3%. As for `CC(=O)[C@H]1CC[C@H]2[C@@H]3CCC4=CC(=O)CC[C@]4(C)[C@H]3CC[C@]12C`, the cell viability came out at 107 ± 3%. Turning to `C[C@@H]1C[C@H]2[C@@H]3C[C@H](F)C4=CC(=O)C(Cl)=C[C@]4(C)[C@@]3(F)[C@@H](O)C[C@]2(C)[C@@]1(O)C(=O)CO`, the cell viability stood at 102.1 ± 0.4%. The same measure for `COc1cc(N)c(Cl)cc1C(=O)NC1CCN(CCCOc2ccc(F)cc2)CC1OC` (stereo not given) [Cisapride]: 103.5 ± 0.4%.

Consider `Nc1c2c(nc3ccccc13)CCCC2`, for which the cell viability worked out at 110 ± 18%. The same measure for `COc1ccccc1OCC(O)CN1CCN(CC(=O)Nc2c(C)cccc2C)CC1` (stereo not given) [Ranolazine dihydrochloride]: 102.8 ± 0.94%; for `CCOC(=O)OC(C)OC1=C(C(=O)Nc2ccccn2)N(C)S(=O)(=O)c2ccccc21` (stereo not given): 107 ± 1.1%. The result for `CN[C@H]1CC[C@@H](c2ccc(Cl)c(Cl)c2)c2ccccc21` [Sertraline] reads 34.2 ± 3.8%; that for `Nc1ncnc2c1ncn2[C@@H]1O[C@H](CO)C[C@@H]1O` [3'-deoxydenosine], 100.2 ± 0.64%; that for `CCC1=C(C)CN(C(=O)NCCc2ccc(S(=O)(=O)NC(=O)N[C@H]3CC[C@H](C)CC3)cc2)C1=O`, 105 ± 2.2%. On to `COC(=O)C1=C(C)NC(C)=C(C(=O)OC)C1c1ccccc1[N+](=O)[O-]`, for which the cell viability is 105 ± 1.4%.

Regarding `O=C(CCCN1CCC(O)(c2ccc(Cl)cc2)CC1)c1ccc(F)cc1` [Haloperidol], the cell viability was 107.5 ± 0.44%. The result for `N[C@@H](C(=O)N[C@@H]1C(=O)N2C(C(=O)O)=C(Cl)CS[C@H]12)c1ccccc1` reads 104 ± 1.2%; that for `CCOC(=O)c1ccc(OC(=O)CCCCCNC(=N)N)cc1` [Gabexate], 98.6 ± 3.2%; that for `Nc1nc(Cl)nc2c1ncn2[C@@H]1O[C@H](CO)[C@@H](O)[C@H]1O`, 90.6 ± 3%. The result for `CCOc1cc(CC(=O)N[C@@H](CC(C)C)c2ccccc2N2CCCCC2)ccc1C(=O)O` reads 105 ± 1.5%.

With `CC(Oc1c(Cl)cccc1Cl)C1=NCCN1` (stereo not given), the cell viability worked out at 113 ± 11%. The same measure for `CCCCC(=O)N(Cc1ccc(-c2ccccc2-c2nnn[nH]2)cc1)[C@H](C(=O)O)C(C)C`: 108 ± 3%; for `O=C1N(c2ccccc2)c2ccccc2C1(Cc1ccncc1)Cc1ccncc1`: 106 ± 2.1%. The same measure for `C#C[C@]1(O)CC[C@H]2[C@@H]3[C@H](C)CC4=C(CCC(=O)C4)[C@H]3CC[C@@]21C`: 106 ± 2.1%; for `CN(C)CCC[C@@]1(c2ccc(F)cc2)OCc2cc(C#N)ccc21`: 103 ± 1.9%; for `C[C@H]1COc2c(C3(N)CC3)c(F)cc3c(=O)c(C(=O)O)cn1c23`: 101.8 ± 0.5%.

Regarding `O=C(O[C@@H]1C[C@@H]2C[C@H]3C[C@H](C1)N2CC3=O)c1c[nH]c2ccccc12`, the cell viability was found to be 105.8 ± 0.72%. The same measure for `CNCC[C@H](Oc1cccc2ccccc12)c1cccs1` [Duloxetine]: 104 ± 1.9%.

As for `CN(Cc1cnc2nc(N)nc(N)c2n1)c1ccc(C(=O)N[C@@H](CCC(=O)O)C(=O)O)cc1`, the cell viability amounted to 72.9 ± 0.73%. The result for `COc1ccc(C(=O)NCc2ccc(OCCN(C)C)cc2)cc1OC` reads 95.8 ± 3.2%; that for `OC[C@H]1O[C@@H](n2cnc3c(N[C@H]4CCC[C@@H]4O)ncnc32)[C@@H](O)C1O` (stereo partly drawn) [Adenosine, N-(2-hydroxycyclopentyl)-, (1S-trans)- [CAS]], 110.8 ± 0.42%.
